# In PubChem BioAssay (EPA / NIEHS):
# Results filed as inconclusive are left out. Active and inactive are the calls of the source. How the source made its calls: active means hit-call score of the fitted dose curve at least 0.9, where 1 is the maximum; inconclusive means response in the unintended direction; inactive means score below 0.9.
# System: zebrafish Androgen Receptor (AR), gene 100005148
# Assay: ATG_zfAR_XSP1: Attagene TRANS-FACTORIAL Multi-Species (XSP1) HepG2 Assay for zebrafish Androgen Receptor (AR) (AID 2283771)
# Description: ATG_XSP1_multi-species_TRANS is a cell-based, multiplexed assay created by modifying the existing Attagene TRANS-FACTORIAL system to include a panel of nuclear receptors from some or all the following species: human (Homo sapiens), mouse (Mus musculus), frog (Xenopus laevis), zebrafish (Danio rerio), chicken (Gallus gallus), and turtle (Chrysemys picta). The ECOTOX-FACTORIAL format uses HepG2, a human liver cell line, with measurements taken at 24 hours after chemical dosing in a 24-well plate. Xsp1 included 3 nM 6-alpha-fluorotestosterone to partially stimulate the androgen receptor.ATG_zfAR_XSP1 is one of 29 assay components measured or calculated from the ATG_XSP1_multi-species_TRANS assay. It is designed to make measurements of mRNA induction, a form of inducible reporter, as detected with fluorescence intensity signals by Reverse transcription polymerase chain reaction (RT-PCR) and Capillary electrophoresis technology.The assay endpoint ATG_zfAR_XSP1 was analyzed in the positive analysis fitting direction relative to DMSO as the negative control and baseline of activity. Using a type of inducible reporter, measures of mRNA for gain-of-signal activity can be used to understand the reporter gene at the transcription factor-level as they relate to the gene AR. Furthermore, this assay endpoint can be referred to as a primary readout, because this assay has produced multiple assay endpoints where this one serves a reporter gene function. To generalize the intended target to other relatable targets, this assay endpoint is annotated to the nuclear receptor intended target family, where the subfamily is steroidal.
# Human liver HepG2 cells are transiently transfected with multiple reporter transcription units (MRTUs) in 6-well plates using FuGene 6 reagent (Roche; 3 ml FuGene/1 mg DNA). The MRTU constructs are regulated by a cis-regulating element (promoter). […] A major difference between the CIS and TRANS system is that in CIS activities of endogenous TFs are measured, whereas the TRANS assay evaluates changes in activities of exogenous, chimeric NR-Gal4 proteins. […] At the end of 24 hour incubation, total RNA was isolated using TriZol reagent (Invitrogen). The isolated RNA is then reverse-transcribed using oligo(dT) primer and Mo-MLV reverse transcriptase (Invitrogen) with DNAse I (Ambion) treatment for 30 min. […] The fragments were purified using Qiaquick PCR columns (Qiagen), analyzed on an ABI 3130xL genetic analyzer (Applied Biosystems) with peak positions identified by using a set of X-rhodamine (ROX)-labeled MapMarker1000 molecular weight standards (BioVentures). […]
Compound,outcome,AC50
CC12CC1(C)C(=O)N(c1cc(Cl)cc(Cl)c1)C2=O (centres undefined),inactive,
CC(C)(C)CC(C)(C)c1ccc(O)cc1,inactive,
C[C@]12CCC(=O)C[C@@H]1CC[C@@H]1[C@@H]2CC[C@]2(C)[C@@H](O)CC[C@@H]12,,0.0358 µM (active)
CC1(C)CCC(Cc2ccc(Cl)cc2)C1(O)Cn1cncn1 (centres undefined),,165 µM (active)

# Target: zebrafish Estrogen Receptor (ESR1), esr1 (gene 259252) (UniProt P57717)
# Sequence (P57717 whole entry, looked up): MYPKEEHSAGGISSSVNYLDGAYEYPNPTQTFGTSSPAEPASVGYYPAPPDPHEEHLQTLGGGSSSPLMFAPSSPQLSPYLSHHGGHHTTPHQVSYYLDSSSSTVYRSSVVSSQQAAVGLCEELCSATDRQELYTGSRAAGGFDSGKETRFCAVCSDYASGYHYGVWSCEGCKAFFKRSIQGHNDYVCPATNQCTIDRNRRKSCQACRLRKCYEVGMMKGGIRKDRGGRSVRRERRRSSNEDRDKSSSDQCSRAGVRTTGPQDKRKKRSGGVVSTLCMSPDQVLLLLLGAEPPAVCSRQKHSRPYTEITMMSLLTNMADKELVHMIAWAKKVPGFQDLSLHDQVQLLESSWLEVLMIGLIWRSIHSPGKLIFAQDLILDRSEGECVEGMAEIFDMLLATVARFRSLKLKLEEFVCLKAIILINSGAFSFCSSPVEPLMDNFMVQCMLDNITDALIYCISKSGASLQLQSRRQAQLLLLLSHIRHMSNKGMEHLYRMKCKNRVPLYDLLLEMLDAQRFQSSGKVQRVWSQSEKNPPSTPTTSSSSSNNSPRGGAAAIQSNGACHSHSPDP
# Assay: ATG_zfER1_XSP1: Attagene TRANS-FACTORIAL Multi-Species (XSP1) HepG2 Assay for zebrafish Estrogen Receptor (ESR1) (AID 2283772)
# In short: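 Transfect HepG2 with GAL4-UAS multi-reporter constructs; treat 24 h (medium carries 3 nM 6-alpha-fluorotestosterone); extract RNA, reverse-transcribe, PCR-amplify, FAM-label, digest with HpaI; resolve by capillary electrophoresis and compare against DMSO baseline.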
row,Compound,outcome
1,CC12CC1(C)C(=O)N(c1cc(Cl)cc(Cl)c1)C2=O (centres undefined),inactive
2,CC1(C)CCC(Cc2ccc(Cl)cc2)C1(O)Cn1cncn1 (centres undefined),inactive
3,CC(C)(C)c1cc(O)ccc1O,inactive

# System: zebrafish Estrogen Receptor (ESR2B), gene 317733
# Assay: ATG_zfER2b_XSP1: Attagene TRANS-FACTORIAL Multi-Species (XSP1) HepG2 Assay for zebrafish Estrogen Receptor (ESR2B) (AID 2283773)
# In short: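 Medium contained 3 nM 6-alpha-fluorotestosterone. Reporter mRNA induction by exogenous zebrafish ER2b-Gal4 chimera was read 24 h post-dose in transiently transfected HepG2 cells, using RT-PCR, fluorescent labelling, HpaI digestion and capillary electrophoresis.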
row,Compound,AC50
1,CC12CC1(C)C(=O)N(c1cc(Cl)cc(Cl)c1)C2=O (centres undefined),60.6 µM (active)
2,CC(C)(C)CC(C)(C)c1ccc(O)cc1,1.7 µM (active)
3,O=C1C2(Cl)C3(Cl)C4(Cl)C(Cl)(Cl)C5(Cl)C3(Cl)C1(Cl)C5(Cl)C24Cl (centres undefined),1.93 µM (active)
4,C[C@]12CCC(=O)C[C@@H]1CC[C@@H]1[C@@H]2CC[C@]2(C)[C@@H](O)CC[C@@H]12,1 µM (active)
5,COP(=O)(OC)O/C(=C\Cl)c1cc(Cl)c(Cl)cc1Cl,73.9 µM (active)
6,CC1(C)CCC(Cc2ccc(Cl)cc2)C1(O)Cn1cncn1 (centres undefined),27.7 µM (active)
7,CC(C)(C)c1cc(O)ccc1O,20 µM (active)
